Screening results as filed in PubChem BioAssay.
PLK1 PBD block: PLK1 (human) polo-box domain binding inhibition. 2.8% of 360,000 active. Plk1 PBD binding of FITC phosphopeptide, fluorescence polarization. Potency, µM, inactives show max response, negative = inhibition, most hits filed as inhibitors. AID 720504; note: potency is the fitted concentration of half-maximal effect; series mostly up to about 57 µM; % is set by controls: 0 for no effect and ±100 for the full control effect; nearly all actives have a fitted effect of over 65% in size
Target sequence (P53350 whole entry, looked up, the tested form may be a part): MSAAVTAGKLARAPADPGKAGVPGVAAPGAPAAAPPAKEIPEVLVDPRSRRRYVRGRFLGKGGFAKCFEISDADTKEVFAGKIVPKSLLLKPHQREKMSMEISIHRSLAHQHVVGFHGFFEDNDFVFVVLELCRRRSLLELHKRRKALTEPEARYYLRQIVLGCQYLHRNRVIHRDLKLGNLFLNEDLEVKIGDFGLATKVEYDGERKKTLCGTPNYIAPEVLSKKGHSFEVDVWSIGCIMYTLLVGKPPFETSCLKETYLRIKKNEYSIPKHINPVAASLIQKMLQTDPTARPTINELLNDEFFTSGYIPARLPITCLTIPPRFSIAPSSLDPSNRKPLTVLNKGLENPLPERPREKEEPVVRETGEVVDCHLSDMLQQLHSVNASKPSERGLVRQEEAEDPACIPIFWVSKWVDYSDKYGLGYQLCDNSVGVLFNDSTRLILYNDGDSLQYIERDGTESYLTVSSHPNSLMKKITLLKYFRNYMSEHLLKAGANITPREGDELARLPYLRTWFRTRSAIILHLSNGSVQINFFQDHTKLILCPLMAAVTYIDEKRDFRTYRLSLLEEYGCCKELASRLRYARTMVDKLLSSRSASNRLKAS
VDR inhibitor: inhibitors of human vitamin D receptor; 0.93% of 400,000 active; VDR-SRC2-3 peptide fluorescence polarization, 2 h; P11473; Potency, µM, for the others: max response, negative = inhibition, most hits filed as inhibitors; note: potency is the fitted concentration of half-maximal effect; % is set by controls: 0 for no effect and ±100 for the full control effect
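The screen uses fluorescence polarization to detect compounds that interfere with recruitment of the SRC2-3 coactivator peptide to VDR; plates are read after 2 h at room temperature.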
Sfp PPTase inh: Sfp phosphopantetheinyl transferase inhibition; Q9F4F7; Biochemical Sfp PPTase activity, qHTS; Potency, µM, without a hit: largest response in the series, negative = inhibition, usual class: inhibitors; 3.5% of 310,000 active; AID 1490;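 note: the enzyme is Sfp with the accession as filed and its product quenches rhodamine fluorescence; potency is the fitted concentration of half-maximal effect; 0% = enzyme reaction without inhibitor and -100% = no enzyme wells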
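With Hepes-Na pH 7.6 buffer containing 10 mM MgCl2, Sfp (15 nM) modified BHQ-2-YbbR (12.5 uM) using rhodamine-CoA (5 uM). Two reads 30 minutes apart at 525/598 nm yielded each well's rate.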
Mm-Cpn inhibitor: M. maripaludis TRiC chaperonin inhibition; Potency, µM (doses to about 76.9 µM), for the others: at the highest dose activity, negative = inhibition, actives largely listed as inhibitors; purified Mm-Cpn ATPase, ADP Transcreener TR-FRET; 0.031% of 330,000 active; note: potency is the fitted concentration of half-maximal effect; % is set by controls: 0 for no effect and ±100 for the full control effect; nearly all actives have a fitted effect of over 80% in size
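Eu-cryptate anti-ADP/ADP-d2 competition gives a ratio inversely related to ADP. Enzyme at 25 nM was pre-exposed to compound for 10 min, then given 10 uM ATP for 30 min, 37°C throughout.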
G9a inh: blocks human histone lysine methyltransferase G9a; Q96KQ7; G9a H3K9 monomethylation, AlphaScreen, 2 h; Potency, µM (top dose mostly 102 µM), for inactives: top-dose activity, negative = inhibition, actives largely listed as inhibitors; 8.8% of 350,000 active; note: potency is the fitted concentration of half-maximal effect; % is set by controls: 0 for no effect and ±100 for the full control effect; nearly all actives have a fitted effect of over 75% in size
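Readings reflect AlphaScreen signal from monomethyl-H3K9 antibody detection. HMT at 20 nM; substrate b-H3K9 500 nM; cofactor SAM 20 uM; 2 h RT reaction; compounds tested as titrations in qHTS with 15 min preincubation.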
CCT chaperon mod: cytosolic chaperonin activity modulation; activity change, % (concentration not given with the values), hits read low; purified chaperonin ATPase assay, HTRF ADP detection, 30 min; 0.3% of 360,000 active; in the data active = activity change below about -30%; note: % is set by controls: 0 for no effect and ±100 for the full control effect
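ATPase activity: ADP formed was measured by HTRF Transcreener (665/615 nm ratio) after 30 min at 37 deg C with 10 uM ATP. Compounds screened at one 76 uM concentration against 40 or 20 nM TRiC in Tris pH 7.4/KCl/MgCl2/DTT buffer.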
USP1-UAF1 confirm: blocks human USP1/UAF1 cleavage of Ub-Rhodamine | shares compounds with VDR inhibitor | 50% of 50 active | Ub-Rhodamine cleavage, fluorescence kinetic read | Potency, µM (doses to about 56.8 µM), for inactives: top-dose activity change, negative = inhibition, usual class: inhibitors
VDR confirm: confirmation of human vitamin D receptor inhibitors; shares compounds with VDR inhibitor; VDR-coactivator inhibition assay, qHTS confirmation; Potency, µM, hits mostly inhibitors; 89% of 840 active; note: potency is the fitted concentration of half-maximal effect
VDR FP fluor: blocks human VDR-coactivator binding in fluorescein assay; Potency, µM (doses to about 57.1 µM), inactives show at the top dose activity change, negative = inhibition, actives largely listed as inhibitors; 48% of 840 active; shares compounds with VDR inhibitor; VDR-coactivator binding, fluorescein fluorescence polarization; note: potency is the fitted concentration of half-maximal effect
VDR bla reporter: VDR (human) inhibition, cell-based beta-lactamase validation. shares compounds with VDR inhibitor. VDR beta-lactamase reporter cells, FRET ratio; cells co-treated with VDR agonist LG190178. Potency, µM (top dose mostly 46.1 µM), for the others: at the top dose activity change, negative = inhibition, hits mostly inhibitors. 23% of 840 active; note: potency is the fitted concentration of half-maximal effect; % is set by controls: 0 for no effect and ±100 for the full control effect
VDR cytotox: counter-screen for vitamin D receptor inhibitors: cytotoxicity; Potency, µM (highest dose often 48.3 µM), inactives show top-dose activity change, negative = cytotoxicity, hits mostly cytotoxic; 18% of 840 active; cytotoxicity counter-screen, cell viability, qHTS; shares compounds with VDR inhibitor;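 note: potency is the fitted concentration of half-maximal effect; plate controls were DMSO for no effect and high-concentration cycloheximide for full effect; nearly all actives have a fitted effect of over 75% in size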
* marks the source's active call; other numbers are inactive results; [ ] = another dose, or the depositor's remark. Hits are enriched below; roughly 10% of the tested compounds scored in any of these assays. Unless noted, calls come from the whole dose curve; as a rule, active = well fitted curve in the direction sought with a large enough effect; inconclusive = small, poorly fitted or top-dose-only effect, or another doubt; inactive = no such curve, though single readings can be large; an effect the other way counts as inactive or inconclusive.

Screening O=C(/C=C/c1cccnc1)c1ccc([N+](=O)[O-])cc1 returned PLK1 PBD block -20%, VDR inhibitor inconclusive, Sfp PPTase inh inconclusive, Mm-Cpn inhibitor -1%, G9a inh 13µM*, CCT chaperon mod -4, VDR confirm 7.9*, VDR FP fluor 8.9µM*, VDR bla reporter inconclusive and VDR cytotox inconclusive.
`Cc1ccc(Oc2c(C(N)=O)cc([N+](=O)[O-])cc2[N+](=O)[O-])cc1` gave PLK1 PBD block 21µM*, VDR inhibitor 28µM*, Sfp PPTase inh inconclusive, Mm-Cpn inhibitor -5%, G9a inh inconclusive, CCT chaperon mod -1, VDR confirm 11*, VDR FP fluor 13µM*, VDR bla reporter inconclusive and VDR cytotox 5.6µM*.
O=C(O)CN1C(=O)/C(=C\c2cc(Br)ccc2OCc2ccc(F)cc2)SC1=S was read as PLK1 PBD block 21µM*, VDR inhibitor 71µM*, Sfp PPTase inh -4%, Mm-Cpn inhibitor 0%, G9a inh 45µM*, CCT chaperon mod 2, VDR confirm inconclusive, VDR FP fluor 32µM*, VDR bla reporter 24% and VDR cytotox 11%.
Screening Nc1c(C(=O)N2CCCCC2)sc(=S)n1-c1ccccc1 returned PLK1 PBD block 3µM*, VDR inhibitor inconclusive, Sfp PPTase inh -84%, Mm-Cpn inhibitor 2%, G9a inh inconclusive, CCT chaperon mod 0, VDR confirm 7.1*, VDR FP fluor 7.1µM*, VDR bla reporter -8% and VDR cytotox 1%.
For CN1CCN(C(c2ccc(Br)cc2)c2cc(Cl)c3cccnc3c2O)CC1 (stereo not given) the results were PLK1 PBD block 5.3µM*, VDR inhibitor inconclusive, Sfp PPTase inh 50µM*, Mm-Cpn inhibitor 0%, G9a inh 7.9µM*, CCT chaperon mod 0, VDR confirm 7.9*, VDR FP fluor 3.2µM*, VDR bla reporter 23µM* and VDR cytotox inconclusive.
`CCCC(=O)NCCc1c2n(c3ccc(OC)cc13)CCCc1ccccc1-2` gave VDR inhibitor 0%, G9a inh 11%[12.7 µM] and USP1-UAF1 confirm inconclusive.
Cc1cccc(NC(=O)Nc2cccc(C#N)c2)n1 was read as PLK1 PBD block inconclusive, VDR inhibitor -20%, Sfp PPTase inh 6%, Mm-Cpn inhibitor 0%, G9a inh 1% and CCT chaperon mod -1.
For CCOc1ccc(C(Nc2cccnc2)c2cc(Cl)c3cccnc3c2O)cc1 (stereo not given) the results were PLK1 PBD block 4.7µM*, VDR inhibitor inconclusive, Sfp PPTase inh inconclusive, Mm-Cpn inhibitor -2%, CCT chaperon mod -1, VDR confirm 7.1*, VDR FP fluor inconclusive, VDR bla reporter -21% and VDR cytotox inconclusive.
For O=C(O)CCN1c2ccccc2Sc2ccccc21 the results were PLK1 PBD block 0%, VDR inhibitor -16%, Sfp PPTase inh 17%, Mm-Cpn inhibitor -4%, G9a inh -41%[12.7 µM] and CCT chaperon mod -2.
COCCN(C(=O)C1CC1)c1nnc(-c2ccc(C)cc2)s1 was read as PLK1 PBD block -7%, VDR inhibitor -2%, Sfp PPTase inh 6%, Mm-Cpn inhibitor -1%, G9a inh 8%[59 µM] and CCT chaperon mod -1.
Screening O=C(CCCN1C(=O)/C(=C/c2cccs2)SC1=S)Nc1cccc(C(=O)O)c1 returned PLK1 PBD block -16%, VDR inhibitor -17%, Sfp PPTase inh 13%, Mm-Cpn inhibitor -1%, G9a inh inconclusive and CCT chaperon mod 0.
Screening CCN(CC)S(=O)(=O)c1cccc(C(=O)N/N=C/c2cccc(O)c2O)c1 returned PLK1 PBD block -10%, VDR inhibitor 0%, Sfp PPTase inh inconclusive, Mm-Cpn inhibitor 0%, G9a inh 0%[59 µM] and CCT chaperon mod -4.
Screening Cn1cnc([N+](=O)[O-])c1S(=O)(=O)c1cccc(Cl)c1 returned PLK1 PBD block inconclusive, VDR inhibitor 45µM*, Sfp PPTase inh -27%, Mm-Cpn inhibitor -3%, G9a inh 11%[59 µM], CCT chaperon mod -2, VDR confirm inconclusive, VDR FP fluor 25µM*, VDR bla reporter inconclusive and VDR cytotox 10µM*.
Screening CCSC1=NC(C)(C)C=C(/C=C/c2ccc(Cl)cc2Cl)N1 returned PLK1 PBD block inconclusive, VDR inhibitor inconclusive, Sfp PPTase inh inconclusive, Mm-Cpn inhibitor -2%, G9a inh 50µM*, CCT chaperon mod 2, VDR confirm 14*, VDR FP fluor 16µM*, VDR bla reporter 23µM* and VDR cytotox inconclusive.
CCOC(=O)N1CCN(CC(=O)Nc2ccc(C)cc2)CC1 was read as PLK1 PBD block -10%, VDR inhibitor 3%, Sfp PPTase inh 12%, G9a inh 0%[59 µM] and CCT chaperon mod -4.
Cc1ccc(N2NC(=O)/C(=C\c3cc4c(cc3[N+](=O)[O-])OCO4)C2=O)cc1C was read as PLK1 PBD block 9.5µM*, VDR inhibitor 50µM*, Sfp PPTase inh -17%, Mm-Cpn inhibitor 1%, G9a inh 25µM*, CCT chaperon mod -1, VDR confirm 12*, VDR FP fluor inconclusive, VDR bla reporter inconclusive and VDR cytotox -22%.
Screening O=C1Nc2ccc(I)cc2/C1=C/c1cc(Br)c(O)c(Br)c1 returned VDR inhibitor 25µM*, Sfp PPTase inh inconclusive, G9a inh 21µM* and USP1-UAF1 confirm 74µM*.
`COc1ccccc1NC(=O)C(=O)NCC(c1ccc2c(c1)OCO2)N1CCOCC1` (stereo not given) gave VDR inhibitor -16% and G9a inh 7%[59 µM].
For COc1ccc(CC(=O)Nc2sc3c(c2C(=O)Nc2cccc(C)c2)CCCCC3)cc1 the results were VDR inhibitor -8% and G9a inh -47%[59 µM].
For O=[N+]([O-])c1cc(Cl)ccc1-c1nc(-c2ccncc2)no1 the results were PLK1 PBD block -17%, VDR inhibitor -12%, Sfp PPTase inh 10%, Mm-Cpn inhibitor -7%, G9a inh -14% and CCT chaperon mod 1.
